Experimental data reported in PubChem BioAssay AID1159580 (chemical genetic matrix, 2015).
The campaign covered roughly 5,500 compounds. About 2,000 (36%) were called active. Another 18% or so got no clear call; they are omitted. Cut-off read from the data, not from the text of the source: active = normalized growth mostly below about 0.91 (no sharp cut-off); inconclusive = no clear call, values can overlap the other calls; inactive = mostly above about 0.92. The list shows a part of the results.

Test: chemical genetic growth profiling, strain panel (AID 1159580);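 note: tested at 20 µM; growth read once vehicle control cultures reached saturation at 30 °C; 1 = growth at the plate median or of vehicle wells; lower values mean less growth of the strain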
Conditions: growth OD

Measured: normalized growth

CC(=O)[C@H]1CCC2C3C[C@H](C)C4=CC(=O)CC[C@]4(C)C3[C@@H](O)C[C@@]21C (some centres undefined)
inactive: S. cerevisiae deletion strains, locus YJR075W, strain HOC1, hits give low values 0.993 | S. cerevisiae deletion strains, locus YKL009W, strain mrt4, hits give low values 0.991 | S. cerevisiae deletion strains, locus YKL068W, hits give low values 0.977 | S. cerevisiae deletion strains, locus YKL085W, strain MDH1 (second series), hits give low values 0.96 | S. cerevisiae deletion strains, locus YKL085W, strain MDH1, hits give low values 0.96 | S. cerevisiae deletion strains, locus YKL160W, strain elf1, hits give low values 0.956 | S. cerevisiae deletion strains, locus YKL190W, strain CNB1, hits give low values 0.989 | S. cerevisiae deletion strains, locus YKR001C, strain vps1, hits give low values 0.998 | S. cerevisiae deletion strains, locus YKR026C, strain gcn3, hits give low values 0.986 | S. cerevisiae deletion strains, locus YKR091W, strain srl3, hits give low values 0.977 | S. cerevisiae deletion strains, locus YLL001W, strain dnm1, hits give low values 0.947 | S. cerevisiae deletion strains, locus YLL026W, hits give low values 0.99 | S. cerevisiae deletion strains, locus YLL041C, strain sdh2, hits give low values 0.983 | S. cerevisiae deletion strains, locus YLR027C, strain aat2, hits give low values 0.996 | S. cerevisiae deletion strains, locus YLR039C, strain RIC1, hits give low values 0.785 | S. cerevisiae deletion strains, locus YLR058C, strain SHM2, hits give low values 0.98 | S. cerevisiae deletion strains, locus YLR102C, strain apc9, hits give low values 0.975 | S. cerevisiae deletion strains, locus YLR113W, strain HOG1, hits give low values 0.993 | S. cerevisiae deletion strains, locus YLR221C, strain rsa3, hits give low values 0.945 | S. cerevisiae deletion strains, locus YLR258W, strain gsy2, hits give low values 0.986 | S. cerevisiae deletion strains, locus YLR262C, strain YPT6 (second series), hits give low values 0.95 | S. cerevisiae deletion strains, locus YLR262C, strain YPT6, hits give low values 0.901 | S. cerevisiae deletion strains, locus YLR268W, strain sec22, hits give low values 0.995 | S. cerevisiae deletion strains, locus YLR320W, strain mms22, hits give low values 0.961 | S. cerevisiae deletion strains, locus YLR330W, strain CHS5, hits give low values 0.988 | S. cerevisiae deletion strains, locus YLR342W, strain FKS1 (second series), hits give low values 0.99 | S. cerevisiae deletion strains, locus YLR342W, strain FKS1, hits give low values 0.972 | S. cerevisiae deletion strains, locus YLR357W, strain rsc2, hits give low values 0.948 | S. cerevisiae deletion strains, locus YLR370C, strain arc18, hits give low values 0.959 | S. cerevisiae deletion strains, locus YLR371W, strain rom2, hits give low values 0.978 | S. cerevisiae deletion strains, locus YLR384C, strain iki3, hits give low values 0.987 | S. cerevisiae deletion strains, locus YLR418C, strain cdc73, hits give low values 0.97 | S. cerevisiae deletion strains, locus YML016C, strain PPZ1, hits give low values 0.994 | S. cerevisiae deletion strains, locus YML032C, strain rad52, hits give low values 1.01 | S. cerevisiae deletion strains, locus YML120C, strain ndi1, hits give low values 0.95 | S. cerevisiae deletion strains, locus YML124C, strain tub3, hits give low values 0.98 | S. cerevisiae deletion strains, locus YMR058W, strain fet3, hits give low values 0.989 | S. cerevisiae deletion strains, locus YMR078C, strain ctf18, hits give low values 0.96 | S. cerevisiae deletion strains, locus YMR125W, strain sto1, hits give low values 0.954 | S. cerevisiae deletion strains, locus YMR129W, hits give low values 0.983 | S. cerevisiae deletion strains, locus YMR205C, strain PFK2, hits give low values 0.938 | S. cerevisiae deletion strains, locus YMR223W, strain ubp8, hits give low values 0.953 | S. cerevisiae deletion strains, locus YMR231W, strain pep5, hits give low values 0.989 | S. cerevisiae deletion strains, locus YMR307W, strain GAS1, hits give low values 1.04 | S. cerevisiae deletion strains, locus YNL067W, strain RPL9B, hits give low values 0.99 | S. cerevisiae deletion strains, locus YNL071W, strain lat1, hits give low values 0.973 | S. cerevisiae deletion strains, locus YNL153C, strain GIM3, hits give low values 0.997 | S. cerevisiae deletion strains, locus YNL183C, strain NPR1, hits give low values 0.931 | S. cerevisiae deletion strains, locus YNL209W, strain ssb2, hits give low values 0.994 | S. cerevisiae deletion strains, locus YNL233W, strain BNI4, hits give low values 1 | S. cerevisiae deletion strains, locus YNL248C, strain rpa49, hits give low values 0.985 | S. cerevisiae deletion strains, locus YNL250W, strain rad50, hits give low values 0.961 | S. cerevisiae deletion strains, locus YNL271C, strain bni1, hits give low values 0.972 | S. cerevisiae deletion strains, locus YNL298W, strain CLA4, hits give low values 0.986 | S. cerevisiae deletion strains, locus YNL307C, strain MCK1, hits give low values 0.976 | S. cerevisiae deletion strains, locus YNL322C, strain KRE1 (second series), hits give low values 0.982 | S. cerevisiae deletion strains, locus YNR049C, strain mso1, hits give low values 0.985 | S. cerevisiae deletion strains, locus YNR052C, strain pop2, hits give low values 0.986 | S. cerevisiae deletion strains, locus YOL006C, strain TOP1, hits give low values 0.931 | S. cerevisiae deletion strains, locus YOL012C, strain htz1 1.85 | S. cerevisiae deletion strains, locus YOL147C, strain pex11, hits give low values 0.986 | S. cerevisiae deletion strains, locus YOR001W, strain rrp6, hits give low values 1.03 | S. cerevisiae deletion strains, locus YOR061W, strain CKA2, hits give low values 0.982 | S. cerevisiae deletion strains, locus YOR069W, strain VPS5, hits give low values 0.991 | S. cerevisiae deletion strains, locus YOR070C, strain gyp1, hits give low values 0.986 | S. cerevisiae deletion strains, locus YOR080W, strain dia2, hits give low values 0.984 | S. cerevisiae deletion strains, locus YOR083W, strain WHI5, hits give low values 0.972 | S. cerevisiae deletion strains, locus YOR106W, strain vam3, hits give low values 0.955 | S. cerevisiae deletion strains, locus YOR136W, strain idh2, hits give low values 1 | S. cerevisiae deletion strains, locus YOR144C, strain elg1, hits give low values 0.992 | S. cerevisiae deletion strains, locus YOR184W, strain ser1, hits give low values 0.962 | S. cerevisiae deletion strains, locus YOR231W, strain MKK1, hits give low values 0.977 | S. cerevisiae deletion strains, locus YOR265W, strain rbl2, hits give low values 0.988 | S. cerevisiae deletion strains, locus YOR270C, strain vph1, hits give low values 0.933 | S. cerevisiae deletion strains, locus YOR290C, strain snf2, hits give low values 0.895 | S. cerevisiae deletion strains, locus YOR316C, strain cot1, hits give low values 0.979 | S. cerevisiae deletion strains, locus YPL051W, strain arl3, hits give low values 0.983 | S. cerevisiae deletion strains, locus YPL055C, strain LGE1, hits give low values 0.991 | S. cerevisiae deletion strains, locus YPL078C, strain atp4, hits give low values 0.96 | S. cerevisiae deletion strains, locus YPL106C, strain sse1, hits give low values 0.968 | S. cerevisiae deletion strains, locus YPL240C, strain hsp82, hits give low values 0.989 | S. cerevisiae deletion strains, locus YPL241C, strain CIN2, hits give low values 0.995 | S. cerevisiae deletion strains, locus YPL256C, strain CLN2, hits give low values 0.983 | S. cerevisiae deletion strains, locus YPR119W, strain clb2, hits give low values 0.978 | S. cerevisiae deletion strains, locus YPR141C, strain kar3, hits give low values 0.961 | S. cerevisiae deletion strains, locus YPR163C, strain tif3, hits give low values 0.987 | S. cerevisiae deletion strains, locus YPR167C, strain met16, hits give low values 0.984 | S. cerevisiae deletion strains, strain wtn01, hits give low values 0.983 | S. cerevisiae strains, strain wild type, hits give low values 0.994
